The entries come from a sample that favours hits as a whole.
ST2 inh – inhibitors of human ST2 (IL1RL1) binding to IL-33 | Q01638 | AlphaLISA ST2-Fc/biotin-IL-33 interaction, 1 h | inhibition, % for hits at 17 µM | 2.3% of 78,000 active | AID 1259354; in the data active = inhibition above about 30%
Target sequence (Q01638 whole entry, looked up): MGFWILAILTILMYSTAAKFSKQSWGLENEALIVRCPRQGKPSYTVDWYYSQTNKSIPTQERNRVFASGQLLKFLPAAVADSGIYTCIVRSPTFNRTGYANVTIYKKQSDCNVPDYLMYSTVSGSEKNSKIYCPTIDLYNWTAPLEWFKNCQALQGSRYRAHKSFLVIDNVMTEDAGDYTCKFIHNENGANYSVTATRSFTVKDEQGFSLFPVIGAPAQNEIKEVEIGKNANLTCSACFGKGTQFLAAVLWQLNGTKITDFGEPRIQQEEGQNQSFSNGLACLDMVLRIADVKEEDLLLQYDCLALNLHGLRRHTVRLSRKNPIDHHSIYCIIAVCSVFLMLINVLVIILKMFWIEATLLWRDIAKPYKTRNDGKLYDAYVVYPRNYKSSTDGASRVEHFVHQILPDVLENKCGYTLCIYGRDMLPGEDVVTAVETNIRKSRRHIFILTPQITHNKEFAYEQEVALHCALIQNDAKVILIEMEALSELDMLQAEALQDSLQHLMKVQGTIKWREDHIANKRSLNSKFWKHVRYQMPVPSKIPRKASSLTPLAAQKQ
Numbers stand for hits; 0 = inactive.

SMILES	ST2 inh
CCN(CC)C[C@H]1CN2CC[C@H]1C[C@@H]2CNC(=O)c1ccco1	0
CCN1CCN(Cc2ccc(Cl)cc2)CC1	0
Cc1cccc(N2CCN(Cc3ccc(F)cc3)CC2)c1C	0
O=C(NC[C@H]1C[C@@H]2CCN1C[C@@H]2CN1CCN(c2ccccn2)CC1)c1ccccc1	0
COc1cc(CN2CCN(c3cccc(C)c3C)CC2)ccc1O	0
COc1cc(OC)c(CN2CCN(C)CC2)cc1Br	0
Cc1ccccc1N1CCN(Cc2ccc(Br)cc2)CC1	0
C=CCN(C)C[C@H]1CN2CC[C@H]1C[C@@H]2CNC(=O)c1ccco1	0
C=CCSCC(=O)N1CCC2(CCNCC2)CC1	0
CN(C)Cc1cn(C[C@H]2C[C@@H]3CCN2C[C@@H]3C(=O)N2CCCC2)nn1	0
CCOc1ccccc1N1CCN(Cc2ccc(OC)cc2)CC1	0
COc1cc(C)c(CN2CCN(c3ccc(F)cc3)CC2)cc1C	0
S=C(NC[C@H]1C[C@@H]2CCN1C[C@@H]2CN1CCOCC1)Nc1ccc(-n2cccn2)cc1	0
CC(NC(=O)C(Cl)(Cl)Cl)c1ccccc1 (stereo not drawn)	0
CCN(CCNc1ccc([N+](=O)[O-])c2cccnc12)S(=O)(=O)c1ccccc1	0
COc1ccccc1N1CCN(Cc2ccc(F)cc2)CC1	0
CSc1ccc(-c2ccc3n(c2=O)C[C@@H]2CNC[C@H]3C2)cc1	0
Cc1cccc(N2CCN(Cc3ccc(N(C)C)cc3)CC2)c1C	54%
CCN1CCN(Cc2ccc(OC)c(OC)c2)CC1	0
COc1cc(C(=O)N2CCC3(CC2)CN(C)CCN3C)ccn1	0
COc1cc(/C=C/c2nc3ccccc3c(=O)n2-c2ccccc2OC)ccc1O	0
CSc1ccc(-c2ccc3n(c2=O)C[C@H]2C[C@@H]3CN(S(=O)(=O)c3cccs3)C2)cc1	0
O=C(c1coc2ccccc12)N1C[C@@H](c2ccccc2)[C@@H]2[C@H]1C1CCN2CC1	0
CC(C)NC(=O)NC[C@H]1C[C@@H]2CCN1C[C@@H]2CN1C[C@@H]2C[C@H](C1)c1cccc(=O)n1C2	0
c1cncc(CN2CCCCCC2)c1	0
SMILES	ST2 inh
COc1ccc(-n2c(/C=C\c3ccccc3F)nc3ccccc3c2=O)c(OC)c1	30%
COc1cc(OC)c(CN2CCN(c3ccccc3)CC2)cc1Br	36%
COc1ccc(CN2CCN(Cc3ccccc3Cl)CC2)cc1Br	0
CC[C@H]1CN2CC[C@H]1C[C@@H]2CNC(=S)NCC1CCCCC1	0
O=C(Nc1ccc2n(c1=O)C[C@H]1C[C@@H]2CN(C(=O)c2ccccc2)C1)c1cccs1	0
O=C(c1cnccn1)N1C[C@@H]2C[C@H](C1)c1c(-c3cccs3)ccc(=O)n1C2	0
COc1ccc(N2CCN(Cc3cccc(Br)c3)CC2)cc1	44%
Fc1ccc(N2CCN(Cc3cccc(Br)c3)CC2)cc1	0
CCCNC(=O)CN1CCCN(Cc2ccccc2)S1(=O)=O	0
O=c1c2ccccc2nc(/C=C/c2ccc(O)cc2)n1-c1cccc([N+](=O)[O-])c1	34%
CCOc1cc(CN2CCN(CC)CC2)ccc1O	0
O=C(NC1CC1)[C@H]1CN2CC[C@H]1C[C@@H]2Cn1cc(-c2cccc(O)c2)nn1	0
O=[N+]([O-])c1ccc(N2CCCCC2)c2ncccc12	62%
COc1ccc(/C=C/c2nc3ccccc3c(=O)n2-c2ccccc2[N+](=O)[O-])cc1	44%
O=C1C2C(C(=O)N1c1ccccc1F)C1(Cl)C(Cl)=C(Cl)C2(Cl)C1(Cl)Cl (stereo not drawn)	0
O=[N+]([O-])c1ccc(NCc2ccccc2)c2ncccc12	51%
Brc1ccc(CN2CCN(c3ccccc3)CC2)cc1	32%
S=C(NC[C@H]1C[C@@H]2CCN1C[C@@H]2CN1CCSCC1)Nc1ccccc1	0
O=C(NCc1cccc(OC(F)F)c1)c1cn(CC2CCCNC2)nn1 (stereo not drawn)	0
CCOc1ccccc1N1CCN(Cc2cccc(C)c2)CC1	0
Cc1ccccc1N1CCN(Cc2ccccc2)CC1	0
Cc1c(C(c2ccccc2)c2c(O)c3ccccc3oc2=O)c(=O)n(-c2ccccc2)n1C (stereo not drawn)	0
Cc1cccc(N2CCN(Cc3ccc([N+](=O)[O-])cc3)CC2)c1C	47%
Cn1nc(-c2ccco2)cc1[C@H]1CN2CC[C@H]1C[C@@H]2CNS(=O)(=O)c1cccs1	0
c1ccc(C23CC4CN(CCN(C4)C2)C3)cc1	0
SMILES	ST2 inh
COc1ccc(CN2CCN(c3ccccc3Cl)CC2)c(OC)c1	0
O=[N+]([O-])c1ccc(O)cc1CN1CCN(Cc2ccccc2)CC1	0
COCCC(=O)N1C[C@@H]2C[C@H](C1)c1ccc(NC(=O)C3CCCCC3)c(=O)n1C2	0
COc1ccc(OC)c(CN2CCN(C)CC2)c1	0
CS(=O)(=O)NC[C@H]1C[C@@H]2CCN1C[C@@H]2CN1CCN(c2ccc(F)cc2)CC1	0
COCCC(=O)N1C[C@@H]2C[C@H](C1)c1ccc(NS(=O)(=O)c3ccccc3)c(=O)n1C2	0
c1cn(CCc2cnc[nH]2)c(C2CCOC2)n1 (stereo not drawn)	0
CC(=O)c1ccc(N2CCN(Cc3cccc(Br)c3)CC2)cc1	0
COc1ccc(CN2CCN(c3ccc(OC)cc3)CC2)cc1	32%
COc1ccc(OC)c(CN2CCN(c3ccc(Cl)cc3)CC2)c1	34%
CCN1CCN(Cc2ccc(N(C)C)cc2)CC1	32%
CN1CCN(Nc2ccc([N+](=O)[O-])cn2)CC1	0
CCOC(=O)Cc1csc(NC(=O)c2cccn(Cc3ccccc3F)c2=O)n1	0
COc1ccccc1N1CCN(C[C@H]2CN3CC[C@H]2C[C@@H]3CNC(=O)Nc2cccc(F)c2)CC1	0
C=C[C@H]1CN2CC[C@H]1C[C@@H]2CNC(=S)NCc1ccccc1	0
S=C(NCCN1CCOCC1)NC[C@H]1C[C@@H]2CCN1C[C@@H]2CN1CCCCC1	0
Cc1cccc(N2CCN(Cc3ccccc3)CC2)c1C	0
COC(=O)c1cccc(NC(=S)NC[C@H]2C[C@@H]3CCN2C[C@@H]3c2cc(-c3ccccc3OC)nn2C)c1	0
CC(C)c1ccc(CN2CCN(c3ccccc3)CC2)cc1	0
COc1ccc(N2CCN(Cc3ccc(C)cc3)CC2)cc1	33%
CSc1cccc(CNC(=O)c2cn(C3CCCCC3)nn2)c1	0
CC(=O)c1ccc(N2CCN(Cc3ccc(C)cc3)CC2)cc1	0
Cc1cccc2cc(CN3CCCN4CCC[C@H]4C3)c(=O)[nH]c12	0
O=C1CN=C(c2ccccc2Cl)c2cc(Cl)ccc2N1	0

Screening results from PubChem.
